HCV inh = qHTS Assay for Inhibitors of Hepatitis C Virus (HCV). AID 651820, 2012. Potency, µM (doses to about 41.8 µM), usual class: inhibitors. Huh7.5.1 HCVcc-Cre infection, luciferase reporter, 44 h. hit rate 3.4% among 340,000
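Infectious HCV cell culture screen: compound-treated cells (1,000/well, pre-plated 4 h) are infected with HCVcc-Cre at roughly 0.5 moi and grown 44 h. Infection is quantified by luciferase signal after 15 min substrate incubation at room temperature.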
Pf growth 96h = Primary qHTS for delayed death inhibitors of the malarial parasite plastid, 96 hour incubation | AID 504834, 2011 | P. falciparum luciferase reporter growth, 96 h | Potency, µM (highest dose often 28.7 µM), actives largely listed as inhibitors | hit rate 6.9% among 320,000
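Parasite growth measured via integrated firefly luciferase reporter in P. falciparum. Infected erythrocytes at 2% hematocrit, 0.05% parasitemia final were treated 96 hours at 37 C under 5% CO2, and luminescence was read.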
CHX counter = Cycloheximide Counterscreen for Small Molecule Inhibitors of Shiga Toxin; cell reporter, cycloheximide protein synthesis inhibition counterscreen; max response, %; hit rate 12% among 300,000; AID 2314, 2010; in the data active = max response mostly above about 13%, no sharp cut-off; inactive = mostly below about 14%; note: read at 38.3 µM for the half of the compounds with a filed dose
Pf growth 48h = Primary qHTS for delayed death inhibitors of the malarial parasite plastid, 48 hour incubation; P. falciparum luciferase growth in erythrocytes, 48 h; Potency, µM (doses to about 28.7 µM), most hits filed as inhibitors; hit rate 5.9% among 310,000
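Luminescence readout; reporter = integrated firefly luciferase in P. falciparum. RBC culture at 2% hematocrit, 0.1% parasitemia final, 37 C/5% CO2; decreased signal taken as growth inhibition.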
HCMV antiviral = qHTS Assay for inhibitors of the human cytomegalovirus (HCMV). HFF cells, HCMV-luciferase reporter, 72 h; stronger effect = lower value. activity change, negative = inhibition, % at 57.5 µM. hit rate 4.5% among 410,000; in the data active = activity change below about -60%; inconclusive = no clear call, values can overlap the other calls; inactive = above about -39%
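Cell-based, HFFs, 1000 cells/well, 16 h 37C; cpds in DMSO + HCMV-luc, MOI 1 PFU/cell; 72 h 37C; OneGlo luminescence after 5 min RT; norm. to buffer vs Salinomycin 10uM.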
Shiga inhibitor = A qHTS for Small Molecule Inhibitors of Shiga Toxin | Vero cells, Shiga toxin protein synthesis inhibition reporter | inhibition, % at 38.7 µM | hit rate 9.2% among 290,000; in the data active = inhibition mostly above about 28%, no sharp cut-off; inactive = mostly below about 43%
Numbers stand for hits; - = inactive; ? = inconclusive; . = no result given. Shown are actives, neighbours in structure and some others; about 21% of the full set was active somewhere. Unless noted, calls come from the whole dose curve; as a rule, active = well fitted inhibition curve with a large enough effect; inconclusive = small, poorly fitted or top-dose-only effect, or another doubt; inactive = no such curve, though single readings can be large or run the other way.

SMILES	HCV inh	Pf growth 96h	CHX counter	Pf growth 48h	HCMV antiviral	Shiga inhibitor
C#CCOCCOCCOCCNc1nc(N2CCN(C(=O)CCCCCCCCCCNC(=O)Cn3cc(CCCCCN)nn3)CC2)nc(N2CCN(C(=O)CCCCCCCCCCNC(=O)[C@@H]([C@H](C)O)n3cc(C)nn3)CC2)n1	-	0.52µM	.	0.33µM	.	.
O=C(CSc1nc(-c2cccs2)nc2cc(=O)[nH]n12)Nc1ccccc1	.	.	.	.	-	.
Cc1cc(C)c(C)c(OCC(=O)N2CCOCC2)c1	-	13.1µM	-	.	-	-
O=C(Nc1ccccc1)c1ccc(NCCN2C(=O)CCC2=O)c([N+](=O)[O-])c1	-	-	-	-	-	-
CC(=O)c1cccc(NC(=O)c2ccc(OC3CSC3)cc2)c1	?	?	-	-	-	-
COc1ccccc1CN1CC(C(=O)N2CCCCCCC2)CCC1=O (stereo not drawn)	-	-	-	-	-	-
Cc1ccc(C(=O)Nc2nnc(NC(=S)Nc3ccccc3)s2)cc1	?	-	-	-	-	-
Cc1cc(Br)cn2c(Cc3cccc(Cl)c3)c(C3CCCCC3)nc12	.	.	.	.	-	.
COc1cc(NC(C)C(=O)N2CC(C)OC(C)C2)cc(OC)c1 (stereo not drawn)	?	.	-	4.65µM	-	-
COc1cccc(Nc2nc(-c3cccc(N4C(=O)c5ccccc5C4=O)c3)cs2)c1	?	-	33	-	-	-
COc1cc(-c2nc(-c3ccc(C)nc3OC)no2)cc(OC)c1OC	?	-	-	-	.	-
CS(=O)(=O)N(CC(=O)NCc1ccco1)c1cccc([N+](=O)[O-])c1	-	?	-	-	-	-
Cn1c(SCc2ccccn2)nnc1-c1ccccc1	-	-	36	-	-	103
O=C(CCCN1C(=O)S/C(=C\C=C\c2ccccc2)C1=O)Nc1ccc(O)cc1	13µM	-	44	?	-	148
O=C(Cc1ccccc1)NCc1cccnc1	-	-	-	-	-	-
O=C(/C=C/c1cccc([N+](=O)[O-])c1)Nc1ccccc1N1CCOCC1	-	-	-	?	-61	-
CC(=O)C1=C(O)CC(c2ccccc2)CC1=NCCc1c(C)[nH]c2ccccc12 (stereo not drawn)	?	-	-	7.4µM	-	-
COC(=O)c1cnc(Oc2ccc(NC(=O)NC(=O)c3c(F)cccc3F)cc2)cc1C(F)(F)F	-	-	-	-	-	-
CC(NC(=O)c1ccc(Cl)cc1)C(=O)NC1=NCCS1 (stereo not drawn)	-	-	-	-	-	-
O=C(NCc1ccc(OC(F)(F)F)cc1)c1cc(-c2ccccc2)nn1CC1CC(c2cccnc2)=NO1 (stereo not drawn)	?	.	.	.	-67	.
O=C(/C=C/c1c(F)cccc1Cl)N1CCc2ccccc2C1	-	?	14.1	-	-	.
CN1/C(=C/C(=O)C2CCC2)Sc2ccccc21	?	-	57	-	-	139
Cc1ccccc1NC(=O)c1oc2c(c1C)-c1nn(Cc3cccc(Cl)c3)cc1CC2	.	.	.	.	-	.
Cc1cccnc1CN1CCN(Cc2nc(Cc3cccc(F)c3)no2)CC1	-	-	-	?	-	-
CNC(=O)NC(=O)COC(=O)c1ccc(-n2c(C)ccc2C)cc1	-	?	-	-	-	-
SMILES	HCV inh	Pf growth 96h	CHX counter	Pf growth 48h	HCMV antiviral	Shiga inhibitor
COc1ccc(/C=N/N=C2/SCC(=O)N2Cc2ccccc2)cc1	-	-	47	-	-	86
CC1(C)CCC(NC(=O)[C@@H](N)CCC(=O)O)CC1	.	-	.	-	.	.
CC(C)Oc1ccc(Cc2cnc(N)nc2N)cc1	-	6.6µM	-	.	-	-
O=[N+]([O-])c1nn(-c2ccc3c(c2)OCCO3)n(O)c1=NCc1ccc(F)cc1	?	-	102.6	-	-	91.8
Cc1nc2ccccc2c(=O)n1/N=C/c1cccs1	-	-	25	-	?	-
O=C(Cn1c(=O)n(-c2ccccc2Cl)c(=O)c2sc3ccccc3c21)NC1CCCC1	.	.	.	.	-	.
O=C(CN1C(=O)S/C(=C\c2cccc(Cl)c2)C1=O)NCCCn1ccnc1	-	-	-	-	-	-
COc1cc(N=Nc2cccc(S(N)(=O)=O)c2)c2ccccc2c1N	?	2.94µM	-	4.15µM	-65.5	-
CCCC(=O)NC(=S)Nc1cccc(C(C)=O)c1	-	-	-	-	-	-
Cc1cc2nc3c(c(=O)n2[nH]1)CCCC3	-	-	-	11.7µM	-	-
CCOC(=O)[C@]12Cc3ccccc3[C@H]1N(C(C)C)C(=O)c1cc(OC)ccc12	.	.	.	.	-97	.
COC(=O)c1cc(-c2ccc(Cl)cc2)n[nH]1	-	-	38	-	?	47
COC(=O)[C@@H]1C[C@]2(OC(=O)c3ccccc3)C=CC(=O)C[C@@H]2N1C(=O)OCc1ccccc1	?	?	-	-	-98	-
Cc1ccc(Nc2nnc(SCC(=O)Nc3cc(C(=O)O)ccc3C)s2)c(C)c1	-	-	-	-	-	-
Cc1cc(O)c(-c2cc(C(=O)NCCc3ccc(S(N)(=O)=O)cc3)[nH]n2)cc1C	?	?	-	?	?	-
O=C(NN=Cc1ccc(O)cc1)C(=O)NN=Cc1ccc(O)cc1	-	.	.	.	-	.
NC(=O)C1CCN(C(=O)CCSc2ccccc2)CC1	?	-	20.2	-	-	43.8
C/C(=N/NC(=O)c1ccccn1)c1ccco1	-	-	-	-	-	-
Cc1cc(C)c(NS(=O)(=O)c2cc(-c3onc(C)c3C)ccc2C)c(C)c1	.	.	.	.	-62	.
COc1cc([N+](=O)[O-])ccc1N1C(=O)C2C3C=CC(C4CC34)C2C1=O (stereo not drawn)	-	-	-	-	-	-
COc1cc(CNCc2ccccn2)ccc1OCC(N)=O	-	-	-	-	-	-
CCCOc1ccc(Br)cc1CSC(=N)N	?	?	-	?	-95	-
COc1cc(C=C2NC(=O)NC2=O)ccc1O	.	.	.	.	-	.
O=C1CCSC2(C(=O)N(Cc3ccccc3)c3ccccc32)N1c1ccccc1 (stereo not drawn)	.	.	.	.	-	.
COc1ccc(C(C#N)c2ccc(Cl)nn2)cc1 (stereo not drawn)	-	-	-	-	-	-
CC(C)(C)C(=O)NC(n1cnc2c(N3CCOCC3)ncnc21)C(Cl)(Cl)Cl (stereo not drawn)	-	-	-	?	-	-
COc1ccc(N2C(=O)c3ccccc3S2(=O)=O)cc1	-	-	-	2.9µM	?	-
FC(F)(F)c1cc(CO[C@@H]2CCCN[C@@H]2c2ccccc2)cc(C(F)(F)F)c1	3.5µM	?	.	12µM	-	.
